# DRD3 agonist = qHTS of D3 Dopamine Receptor Agonist: qHTS | D(3) dopamine receptor (Homo sapiens), P35462 | D3R DiscoveRx beta-arrestin cells, luminescence, 90 min | max activation, % | actives 0.58% (n = 410,000) | AID 652048, 2013; in the data active = max activation above about 30%; also: 0% is about no effect
# Target sequence (P35462 whole entry, looked up): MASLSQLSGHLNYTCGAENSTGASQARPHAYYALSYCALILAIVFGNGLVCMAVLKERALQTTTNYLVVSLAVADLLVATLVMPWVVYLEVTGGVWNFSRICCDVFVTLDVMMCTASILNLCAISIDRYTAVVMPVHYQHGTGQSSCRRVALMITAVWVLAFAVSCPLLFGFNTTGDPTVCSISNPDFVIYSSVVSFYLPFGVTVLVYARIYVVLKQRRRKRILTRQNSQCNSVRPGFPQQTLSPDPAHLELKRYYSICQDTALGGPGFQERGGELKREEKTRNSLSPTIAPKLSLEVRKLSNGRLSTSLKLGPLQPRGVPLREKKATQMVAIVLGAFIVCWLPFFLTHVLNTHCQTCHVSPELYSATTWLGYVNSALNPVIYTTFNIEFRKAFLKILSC
#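 Cells at 1500/well, incubated overnight, then treated with pinned compounds (dopamine as control) for 90 min at 37 degrees C. DiscoveRx reagent added for 30 - 60 minutes at room temperature; luminescence read.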
# KB-3-1 tox = qHTS assay for MDR1-selective chemotherapeutics: Primary screen using the parental adenocarcinoma cell KB-3-1 | Potency, µM (series often up to 46.1 µM), usual class: cytotoxic | AID 1347075, 2019 | actives 1.4% (n = 400,000) | KB-3-1 viability, CellTiter-Glo ATP luminescence, 72 h; also: potency is read from the fitted curve at half-maximal effect; % is scaled to controls: 0 for no effect and ±100 for the full control effect; nearly all actives have a fitted effect of over 60% in size
#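 Using CellTiter-Glo luminescence, growth of non-resistant KB-3-1 adenocarcinoma cells is assessed 72 h after pin-tool compound addition at 37 °C. Normalized responses across the concentration series yield fitted curves.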
# DRD3 antagonist = qHTS of D3 Dopamine Receptor Antagonist: qHTS; D3R cells, DiscoveRx beta-arrestin luminescence, antagonist mode; active compounds read low; max response, negative = inhibition, %; actives 2.5% (n = 360,000); AID 652054, 2013; in the data active = max response below about -50%; inconclusive = no clear call, values can overlap the other calls; also: % is scaled to controls: 0 for no effect and ±100 for the full control effect
#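 Cells expressing the human receptor were seeded at 1500 cells/well, incubated overnight at 37 degrees C in 5% CO2, then exposed to library compounds with dopamine controls for 90 minutes at 37 degrees C before luminescent detection.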
# KB-V1 MDR tox = qHTS assay for MDR1-selective chemotherapeutics: Primary screen using the drug-selected MDR subline cells KB-V1; KB-V1 MDR cells viability, CellTiter-Glo, 72 h; Potency, µM (highest dose often 46.1 µM), most hits filed as cytotoxic; actives 3.4% (n = 400,000); AID 1347076, 2019; also: potency is read from the fitted curve at half-maximal effect; % is scaled to controls: 0 for no effect and ±100 for the full control effect; nearly all actives have a fitted effect of over 60% in size
#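 KB-V1 MDR subline cells in DMEM (phenol-red free, 10% FBS) exposed to compounds in qHTS concentration series for 72 h at 37 degrees C. Viability read by CellTiter-Glo luminescence; concentration-effect curves fitted after normalization and correction.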
# MCF10A rerep = A quantitative high throughput screen for small molecules that induce DNA re-replication in MCF 10a normal breast cells; MCF 10A DNA re-replication, Hoechst nuclear intensity, 48 h; Potency, µM (titrated, usually from 46.1 µM), for inactives: top-dose activity, positive = re-replication, actives largely listed as activators; actives 2.9% (n = 350,000); AID 624296, 2012; also: potency is read from the fitted curve at half-maximal effect; % of control where 0% means no effect; nearly all actives have a fitted effect of over 50% in size
# SW480 rerep = A quantitative high throughput screen for small molecules that induce DNA re-replication in SW480 colon adenocarcinoma cells; SW480 DNA re-replication, Hoechst DNA content imaging, 48 h; Potency, µM (doses to about 46.1 µM), without a hit: top-dose re-replication activation, actives largely listed as activators; actives 1.8% (n = 340,000); AID 624297, 2012; also: potency is read from the fitted curve at half-maximal effect; % of control where 0% means no effect; nearly all actives have a fitted effect of over 55% in size
#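 Image-based read-out: total Hoechst fluorescence of nuclei (405 nm excitation, 500-530 nm emission), with hits raising the fraction of high-intensity nuclei. SW480 colon cells incubated 48 hr with compounds at 37 C.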
# * = called active by the depositor; i = inactive; ? = inconclusive; · = no result shown; ! = repeats disagree; [ ] = another dose, or the depositor's remark. An excerpt weighted towards active compounds, which were near 8.9% of everything screened. Unless noted, calls follow the shape of the dose curve; as a rule, active = well fitted curve in the direction sought with a large enough effect; inconclusive = small, poorly fitted or top-dose-only effect, or another doubt; inactive = no such curve, though single readings can be large; an effect the other way counts as inactive or inconclusive.
SMILES,DRD3 agonist,KB-3-1 tox,DRD3 antagonist,KB-V1 MDR tox,MCF10A rerep,SW480 rerep
COc1ccc(C)c2sc(N(Cc3cccnc3)C(C)=O)nc12,2,i,·,i,·,·
CCN(CC)S(=O)(=O)c1ccc2c(c1)nc(CCC(=O)Nc1ccccc1Cc1ccccc1)n2CC,-9,i,6,21µM*,22%,?
Cc1cc(C)cc(Oc2coc3c(CN4CCN(C)CC4)c(O)ccc3c2=O)c1,-31,?,·,?,·,·
COc1ccc(NC(=O)CC2C(=O)N(c3ccc(C)cc3)C(=O)N2C2CCCC2)cc1 (configuration not stated),-14,·,·,·,·,·
Cc1ccc(Nc2nc(C)nc3c2oc2ccccc23)cc1,9,i,37,?,?,-6%
Cc1cccc(CN2CCN(C(=O)c3cccc4ccccc34)CC2)c1,2,i,12,i,-3%,-6%
Cc1ccc(C(=O)O)cc1NC1(c2ccccc2)C(=O)c2ccccc2C1=O,-4,i,·,i,·,·
COc1ccc(C2CC(c3c(-c4ccccc4)c4cc(Cl)ccc4[nH]c3=O)=NN2S(C)(=O)=O)cc1 (configuration not stated),-1,i,-16,i,?,6%
COc1ccccc1N(C(=O)c1snc(C(N)=O)c1N)C(C(=O)NCc1ccccc1)c1ccc(O)cc1 (configuration not stated),11,i,2,i,?,15%
Cc1oc(-c2ccc(C(=O)Nc3cccc(C(F)(F)F)c3)cc2)nc1CSc1ccccc1,0,·,·,·,·,·
CCOC(=S)SCC(=O)Nc1nc(C)c(C)s1,-3,?,?,i,18µM*,104%
CCOc1ccc(/C=N/NC(=S)NC2CC3CC2C2C=CCC32)cc1 (configuration not stated),9,i,4,i,6.5µM*,10%
Cn1nnnc1Sc1ncnc2scc(-c3cccc4c3sc3ccccc34)c12,·,21µM*,·,?,?,?
S=C(Nc1ccccc1Cl)N(CCCN1CCOCC1)Cc1ccco1,0,i,7,21µM*,4%,-3%
Cc1csc2nc(COC(=O)c3ccccc3NC(=O)c3ccc(C(C)(C)C)cc3)cc(=O)n12,-2,·,·,·,·,·
Cc1ccc(C(OCCN(C)C)c2cccc(C(F)(F)F)c2)cc1 (configuration not stated),-11,i,-76*,i,11%,23%
CCC(/C=C1\Sc2ccc(OC)cc2N1CCO)=C\c1sc2ccc(OC)cc2[n+]1CCO,-6,2.9µM*,?,i,?,0%
COc1ccc2c(c1)OC[C@H]1[C@H]2N2C(=O)c3ccccc3NC(=O)[C@@]2(C)[C@H]1c1ccccc1,0,21µM*,-16,?,83%,?
CCOC(=O)c1cc(-c2cccc([N+](=O)[O-])c2)n[nH]1,-1,i,-10,i,-2%,2%
O=C1NNC(=O)C1c1ccccc1,4,i,-2,i,-2%,0%
O=C(NCCN1CCOCC1)c1ccc2c(c1)N(Cc1cccc(F)c1)C(=O)c1ccccc1S2,-7,i,21,i,11%,-14%
COc1cc(OC)c(NC(c2nnc(-c3ccccc3)o2)c2ccc(F)cc2Cl)cc1Cl (configuration not stated),6,i,·,i,·,·
COc1ccc(-c2ccc(SCC(=O)c3cccs3)nn2)cc1OC,2,i,-5,2.3µM*,4%,3%
O=C(Cc1ccc(OCc2ccccc2)cc1)NO,·,i,·,i,·,·
Cc1ccccc1CN1C(=O)C(O)(CC(=O)c2ccncc2)c2ccccc21 (configuration not stated),-1,?,?,?,?,16µM*
SMILES,DRD3 agonist,KB-3-1 tox,DRD3 antagonist,KB-V1 MDR tox,MCF10A rerep,SW480 rerep
O=C(Nc1ccc(OC(F)(F)F)cc1)c1nc2ccccc2nc1N1CCCCC1,7,i,·,i,·,·
COc1ccc(CSCC(=O)N/N=C/c2ccc(OCC(=O)N3CCCCC3)cc2)cc1,8,i,-56*,i,21µM*,?
COCCN1C(=O)N[C@@H](c2ccco2)C(C(=O)OC)=C1C,2,i,-13,i,12%,-26%
COc1ccccc1CNCCS(=O)(=O)NCc1ccccc1OC,-16,i,?,i,-6%,-25%
CCOc1ccccc1NS(=O)(=O)c1cnc(N)nc1,0,·,·,·,·,·
O=C(Cc1csc(Nc2nc(=S)[nH]c3ccccc23)n1)N1CCN(c2cccc(Cl)c2)CC1,2,23µM*,?,18µM*,?,13%
Cc1cc(Nc2ccc(C(C)C)cc2)n2ncnc2n1,4,15µM*,-16,7.3µM*,3%,-5%
C=CCn1c2ccccc2c2nnc(SCCCn3c(=O)[nH]c4ccccc43)nc21,32*,?,80,?,21µM*,-2%[9.22 µM]
COc1ccc(-c2noc(CSCC(=O)Nc3ccc(C)cc3Br)n2)cc1OC,0,·,·,·,·,·
NC(=O)CSc1oc(-c2cccs2)nc1S(=O)(=O)c1ccc(Br)cc1,-3,i,·,i,·,·
Cc1ccc(CSc2nnc(SCC(=O)N/N=C/c3c[nH]c4ccccc34)s2)cc1,2,?,4,i,13µM*,?
COc1ccc(OC)c(NC(=O)c2ccc(CN3CCc4ccccc4C3)cc2)c1,-13,i,-109*,i,?,2%
CC(C)c1ccccc1NC(=O)CN(c1ccccc1)S(=O)(=O)N(C)C,3,i,·,i,·,·
CCOc1ccc(-n2cc(-c3ccccc3)c3c(NCc4ccc(F)cc4)ncnc32)cc1,0,·,·,·,·,·
O=C(C#Cc1ccccc1)c1cccc([N+](=O)[O-])c1,-8,i,-56*,?,2.9µM*,7.3µM*
Cc1cccc(CN2C(=O)/C(=C\c3ccc(C(=O)NCCN4CCOCC4)cc3)Sc3ccccc32)c1,3,i,33,?,?,23µM*
O=C(O)CCc1ccc(-c2ccc(Br)cc2)o1,-7,i,-3,i,?,5.8µM*
COc1ccccc1-n1c(SCc2cc(=O)oc3cc(O)ccc23)nc2ccccc2c1=O,3,?,3,18µM*,?,4%
COc1cc(C2C3=C(Nc4ncnn42)c2ccccc2CC3)cc(OC)c1OC (configuration not stated),-4,0.29µM*,-14,0.65µM*,?,0.82µM*
COc1ccc(-c2csc(NC(=S)NC(=O)/C=C/c3ccco3)n2)cc1OC,-9,7.3µM*,7,6.5µM*,6.5µM*,9.2µM*
